# From PubChem
# Most compounds without a hit are left out; they make up all but 11% or so of the library.
# ALDH1A1 inh: blocks purified human ALDH1A1 activity | hit rate 7.3% among 220,000 | Purified ALDH1A1, NADH fluorescence, propionaldehyde substrate | AID 1030 | Potency, µM (series often up to 75.3 µM), inactives show at the highest dose activity, negative = inhibition, usual class: inhibitors | P00352; active = well fitted inhibition curve with a large enough effect, not every such curve was filed as active; inconclusive = small, poorly fitted or top-dose-only effect, or another doubt; inactive = no such curve, though single readings can be large or run the other way;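 note: potency is the fitted concentration of half-maximal effect; plate controls were no enzyme wells and a reference inhibitor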
# HTT aggregate: inhibitors of mutant huntingtin aggregate formation in PC12 cells | hit rate 1.1% among 220,000 | PC12 HttQ103-GFP aggregates, Acumen cytometry, 40 h | AID 1688 | Potency, µM (series often up to 46.1 µM), without a hit: at the top dose activity change, negative = inhibition, hits mostly inhibitors; note: potency is the fitted concentration of half-maximal effect; % is set by controls: 0 for no effect and ±100 for the full control effect; nearly all actives have a fitted effect of over 60% in size
#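 Huntingtin Q103 exon 1–GFP aggregates in induced PC12 cells (100 nM tebufenozide) were quantified by cytometry from lysates, with compounds dosed in titration.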
# RGS12 GoLoco inh: blocks human Gai1 binding to RGS12 GoLoco peptide, red readout; Potency, µM (highest dose often 61.6 µM), without a hit: top-dose activity, negative = inhibition, hits mostly inhibitors; hit rate 0.44% among 230,000; Gai1:RGS12 GoLoco peptide FP, rhodamine, 10 min; active = well fitted inhibition curve with a large enough effect, not every such curve was filed as active; inactive = no such curve, though single readings can be large or run the other way; note: potency is the fitted concentration of half-maximal effect; % is set by controls: 0 for no effect and ±100 for the full control effect; nearly all actives have a fitted effect of over 30% in size
# Target sequence (P63096 whole entry, looked up): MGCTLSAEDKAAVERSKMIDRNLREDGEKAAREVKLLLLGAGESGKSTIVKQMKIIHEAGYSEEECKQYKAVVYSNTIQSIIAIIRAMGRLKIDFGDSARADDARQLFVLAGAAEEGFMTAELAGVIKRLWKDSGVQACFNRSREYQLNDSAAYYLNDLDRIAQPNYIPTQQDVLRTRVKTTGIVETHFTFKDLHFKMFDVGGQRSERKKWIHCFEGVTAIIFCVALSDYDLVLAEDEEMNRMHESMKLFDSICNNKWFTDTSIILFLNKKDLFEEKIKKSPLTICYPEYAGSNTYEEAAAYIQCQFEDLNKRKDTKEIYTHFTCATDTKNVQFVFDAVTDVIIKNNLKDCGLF
# HPGD inh: blocks human HPGD enzyme activity; purified HPGD, NADH fluorescence kinetic, PGE2 substrate; P15428; Potency, µM, for the others: at the top dose activity change, negative = inhibition, actives largely listed as inhibitors; AID 894; hit rate 4.3% among 150,000; active = well fitted inhibition curve with a large enough effect, not every such curve was filed as active; inconclusive = small, poorly fitted or top-dose-only effect, or another doubt; inactive = no such curve, though single readings can be large or run the other way; note: potency is the fitted concentration of half-maximal effect; % is set by controls: 0 for no effect and ±100 for the full control effect
#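 20 nM HPGD preincubated 15 min at room temperature with compound in 50 mM Tris-HCl pH 8, 0.01% Tween 20. Started with 1 mM NAD+ and 30 uM prostaglandin E2; NADH fluorescence (360/450 nm) read 5 times over 30-s intervals, last minus first.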
# HTT ATP protect: protects HTT-Q103 PC12 cells, measured by ATP. PC12 HTT-Q103 induced, cytoprotection, ATP luminescence, 40 h. Potency, µM (highest dose often 56.4 µM), for inactives: cytoprotection (ATP increase), most hits filed as activators. hit rate 0.14% among 230,000. AID 1471; note: potency is the fitted concentration of half-maximal effect; % of control where 0% means no effect; nearly all actives have a fitted effect of over 45% in size
#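 PC12 cells stably carrying ecdysone-inducible Htt exon 1 (Q103)–GFP were induced with 100 nM tebufenozide (final) alongside library compounds in a dose series. Cytoprotection was scored as retained ATP by ATPlite luminescence.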
# PNC inhibitor: perinucleolar compartment assembly inhibition; PC3M PTB-GFP, PNC prevalence imaging, 16 h; stronger effect = lower value; activity change (PNC), negative = inhibition, % at 10 µM; hit rate 3.1% among 140,000;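 active = readout at or below -70, meaning at least 70% loss of cells showing the perinucleolar compartment, a nuclear body marking cancer cells; inconclusive = readout between -30 and a set limit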;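 note: plate controls were DMSO wells for no effect and camptothecin positive control wells for full effect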
#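 Read-out is percentage of cells bearing a perinucleolar compartment, from automated 20x imaging of fixed, Hoechst-stained PC3M PTB-GFP cells. Cells were seeded 4 h, then exposed 16 h to compound (23 nl of library stock) in duplicate plates.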
# Active calls of the source: *; ? = inconclusive; . = no result shown; ! = not confirmed by another sample; [ ] = dose if it differs, or a comment. Unless noted, calls come from the whole dose curve; as a rule, active = well fitted curve in the direction sought with a large enough effect; inconclusive = small, poorly fitted or top-dose-only effect, or another doubt; inactive = no such curve, though single readings can be large; an effect the other way counts as inactive or inconclusive.
SMILES,ALDH1A1 inh,HTT aggregate,RGS12 GoLoco inh,HPGD inh,HTT ATP protect,PNC inhibitor
NCCNc1ncnc2ccc(Cl)cc12,-7%[13.5 µM],.,1%[14.2 µM],-12%,-3%[10 µM],.
O=C(NC(=S)NCCC1=CCCCC1)c1ccc(Br)o1,?,12%,7%,.,-20%,.
N#Cc1cccc(NC(=O)N2CC3(CCN(C(=O)c4cnccn4)CC3)C2)c1,-6%,.,-5%,-22%,-49%,.
Cn1c(COc2ccccc2)nnc1SCc1cc(=O)[nH]c2ccccc12,-4%,-5%,-13%,?,-29%[10 µM],-107*
O=C(NCc1ccc(Cl)cc1)c1ccc(Br)o1,13µM*!,1%,-18%[88.7 µM],35µM*,-94%,?
Cc1ccc(Sc2c(C=O)c3ccccc3n2C)cc1,-11%,10µM*,3%,-15%,-3%[10 µM],36
CC(=O)OC1CCC2(C)C3CC(=O)C4(C)C(CC5OC6(CCC(C)CO6)C(C)C54)C3CC[C@H]2C1 (some centres undefined),3%,.,4%,-7%,-11%,.
CC(C)C(=O)Nc1nnc(CCN2CCOCC2)s1,10%,-2%,-10%,-4%,0%,15
COc1cc(C)c2c(c1C=O)Oc1c(c(C)c(O)c3c1C(O)OC3=O)OC2=O (centres undefined),-14%,-13%[9.22 µM],-15%,20µM*,5%,.
COCCn1c(=O)c(-c2ccc(F)cc2)nc2cnc(Oc3cccc(Cl)c3)nc21,?,.,6%,?,2%,.
CC(=O)Nc1ccc(NC(=O)C/C(C)=N/NC(N)=S)cc1,22µM*,21%,2%,.,1%,.
O=C(NCC1CCCO1)C1CCC(CNS(=O)(=O)c2ccccc2)CC1 (centres undefined),14µM*,-8%,-5%,-9%,19%[10 µM],-19
COC(=O)c1cc(-c2ccc(Cl)cc2Cl)n[nH]1,6%,6%,-5%,.,.,.
CC(=O)Nc1ccc(S(=O)(=O)NCCc2ccccn2)cc1,9%,29%,2%,.,.,.
COc1ccc(S(=O)(=O)NCCC(=O)NCc2ccccc2)cc1,25µM*,-20%,.,.,9%,5
CSc1nnc(CNC(=O)C23CC4CC(CC(C4)C2)C3)n1Cc1ccccc1,-10%,-2%,-9%,1%,-11%[10 µM],-115*
COc1cc(/C=C2\SC(=O)N(Cc3ccc(F)cc3)C2=O)cc([N+](=O)[O-])c1O,0.71µM*,-3%[9.22 µM],-6%,.,2%[10 µM],.
O=C(O)c1ccc(N2CCCCS2(=O)=O)cc1,-14%,-19%[9.22 µM],7%,.,-5%[10 µM],.
Oc1ccc(C2CNCCc3c2cc(O)c(O)c3Cl)cc1 (centres undefined),?,-10%,2%,-16%,-19%,.
O=C(Cn1nnc(-c2ccccc2Cl)n1)N/N=C/c1ccc(-c2cccc(Cl)c2)o1,?,-18%,7%,?,14%[10 µM],?
COc1ccc2[nH]c3c4c(ccc3c2c1)C(=O)C=CC4=O,.,-2%[9.22 µM],22µM*,.,-29%[10 µM],.
O=C(c1ccccc1)N1CCCCC(Sc2nnnn2-c2ccccc2)C1=O (centres undefined),3.5µM*,-6%,-7%,-11%,-2%[10 µM],-12
O=C(c1ccc(N2CCCCC2)c([N+](=O)[O-])c1)N1CCOCC1,1%,20%,5%,-15%,-41%,87
CCc1nnc(NC(=O)C2CCCN(S(=O)(=O)c3ccc(OC)cc3)C2)s1 (centres undefined),-3%,27%[9.22 µM],17%,.,?,.
COC(=O)c1ccc(N2C(=O)CC(SCC(=O)Nc3ccc(OC)cc3)C2=O)cc1 (centres undefined),.,-30%[9.22 µM],14%,.,-5%[10 µM],.
Cc1cc(C)nc(SCSc2nc(C)cc(C)n2)n1,8%,19%,-33%,-21%,16%,7
CC(C)NC(=O)Cn1cc(C(=O)C2CC2)c2ccccc21,-7%,-18%[9.22 µM],5%,.,0%[10 µM],.
CC(=O)c1ccc(OCC(=O)c2ccc(-c3ccccc3)cc2)cc1,-7%,-12%,4%,-10%,.,-87*
COC(=O)c1c(C)n(-c2ccc(OC)cc2)c2ccc(O)cc12,-9%,11µM*,-8%,?,-15%,?
